By inhibition is commonly meant the share of the control response that was lost under treatment.

The values below come from PubChem BioAssay.

A number with no mark means an inactive call. The rule behind the calls is not given here.

For the experiment, the target named is Pantothenate synthetase (Mycobacterium tuberculosis (strain ATCC 25618 / H37Rv)) (UniProt P9WIL5). Kind of experiment: Recombinant Mtb pantothenate synthetase (PanC) inhibitors, coupled enzyme, confirmatory (AID 375).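 Note: 0% = full reaction with vehicle and 100% = no enzyme background.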 The settings on record: coupled enzyme assay; at 10 µM, stronger effect = higher value.
Chain of Pantothenate synthetase (Mycobacterium tuberculosis (strain ATCC 25618 / H37Rv)) (P9WIL5 whole entry, looked up): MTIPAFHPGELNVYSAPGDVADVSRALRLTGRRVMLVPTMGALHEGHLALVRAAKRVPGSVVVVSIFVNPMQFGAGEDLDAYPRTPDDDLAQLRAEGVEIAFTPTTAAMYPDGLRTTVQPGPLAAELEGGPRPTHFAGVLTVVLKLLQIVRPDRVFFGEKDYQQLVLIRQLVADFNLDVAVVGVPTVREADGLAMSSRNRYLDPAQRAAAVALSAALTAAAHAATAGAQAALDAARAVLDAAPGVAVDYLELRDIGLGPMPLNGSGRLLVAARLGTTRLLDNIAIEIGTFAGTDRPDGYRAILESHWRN
For `Cc1ccc(C)c(-c2nc3cc(N)ccc3o2)c1`, the inhibition was 0%.

Take `Cc1cccc(-n2ncc3c(NCc4cccnc4)ncnc32)c1`: the inhibition was 7%. In the case of `Cc1cc2ncn(S(=O)(=O)c3ccc(S(=O)(=O)N4CCOCC4)cc3)c2cc1C` it was 5%. In the case of `CNC(=O)c1ccsc1NC(=O)CN1C(=O)CCC1=O` it was 0%. In the case of `Cc1cc(C(=O)CSCCCn2c(=O)[nH]c3ccccc32)c(C)n1C` it was 2%; in that of `CSc1nsc(SCC(=O)N2CCc3ccccc32)n1`, 8%; in that of `COc1ccc(NC(=O)CS(=O)CC(=O)Nc2cc(Cl)ccc2OC)cc1` (stereo not given), 3%. For the compound `COC(=O)Nc1ccccc1C(=O)N1CCCCC1`, the inhibition is 0%.

For `CCN(C(=O)Cc1c(C(=O)O)[nH]c2ccccc12)c1cc(OC)ccc1OC`, the inhibition is 0%. In the case of `CCOCCCNC(=O)c1ccc2c(c1)N(Cc1ccccc1)C(=O)CS2=O` (stereo not given) it was 0%; in that of `COc1ccc(C(c2nnnn2C2CCCC2)N2CCC(C)CC2)c(OC)c1` (stereo not given), 3%; in that of `O=C(OCC(=O)N1CCCC1)c1cncc(Br)c1`, 1%.

For `Cc1ccc(C(O)c2nc3ccccc3n2C(C)C)cc1` (stereo not given), the inhibition is 0%. Turning to `CCn1ncc(C2=NOC(C(=O)N3CCC(C(N)=O)CC3)C2)c1C` (stereo not given), the inhibition is 0%. In the case of `Nc1nnnn1/N=C/c1ccccn1` it was 0%; in that of `COC(=O)c1ccc(-c2ccc(CNCC(O)c3ccccc3)o2)cc1` (stereo not given), 1%.

In the case of `CS(=O)(=O)N(Cc1nc2sc3c(c2c(=O)[nH]1)CCCC3)C1CCCCC1`, the inhibition was 0%. `O=C(NCC1COc2ccccc2O1)c1ccc(NC(=O)c2ccco2)cc1` (stereo not given): the inhibition is 0%. In the case of `c1ccc(OCc2nc(-c3ccccc3)no2)cc1` it was 0%; in that of `Cc1c(O)c(CN2CCCC(C)C2)cc2c3c(c(=O)oc12)CCC3` (stereo not given), 9%; in that of `COc1cc2c(cc1OC)C(c1ccc(C)o1)CC(=O)N2` (stereo not given), 3%.

With `COCCCNS(=O)(=O)c1ccc2c(c1)CCN2C(C)=O`, the inhibition was 0%. In the case of `CSC1=C(C#N)C(C)CC(=O)N1` (stereo not given) it was 0%; in that of `Cn1c(Cl)nc2ccccc21`, 0%; in that of `COc1ccc(C(=O)Nn2c(SCC(=O)NCC3CCCO3)nc3ccccc3c2=O)cc1` (stereo not given), 2%.

For `Cc1c[nH]c2cccc(OCC(O)CNC(C)(C)C)c12` (stereo not given), the inhibition is 0%. With `COc1ccc2cc(CN(CCO)C(=O)c3ccc(Br)cc3)c(=O)[nH]c2c1` the figure was 14%; with `COc1cc(C(O)c2nc3ccccc3n2C)cc(OC)c1OC` (stereo not given), 0%. With `CCN1CCN(CCCNC(=O)c2cn(CCOC)c(=O)c3c2c2ccccc2n3C)CC1` the figure was 0%.

In the case of `CCN(CCCNS(=O)(=O)c1ccc2c(c1)oc(=O)n2C)c1cccc(C)c1`, the inhibition is 0%. With `CCOC(=O)N1CCC(N2C(=O)c3ccc(C(=O)NCc4ccco4)cc3C2=O)CC1` the figure was 2%; with `CSc1ccc2c(c1)N(CCC1CCCCN1C)c1ccccc1S2` (stereo not given), 11%; with `Cc1ccc(-c2nnn(CC(=O)NC3CC4CCC3C4)n2)cc1` (stereo not given), 4%. In the case of `Cc1cncn1CCc1nc2c3ccccc3nc(=S)n2[nH]1` it was 7%; in that of `Cc1ccc(C)n1NC(=O)c1ccco1`, 0%. In the case of `CCOc1ccccc1N(CC(=O)N1CCCCCC1)S(C)(=O)=O` it was 0%.

In the case of `COc1ccc(CCN2CC(O)=C(c3nc4ccccc4c(=O)[nH]3)C2=N)cc1OC`, the inhibition was 0%. For `CCCCCn1c(CN2CCN(c3cccc(Cl)c3)CC2)nc2c1c(=O)n(C)c(=O)n2C`, the inhibition was 0%. In the case of `O=C(C1CC1(c1ccccc1)c1ccccc1)N1CCOCC1` (stereo not given), the inhibition was 0%. With `CCOC(=O)c1ccc2[nH]c3c(c2c1)CCCCC3=O` the figure was 0%.
